From PubChem BioAssay AID687001 (Broad Institute, 2013)
Potency and affinity values are given separately. Calls of active or inactive are those of the source.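 The calls were made as follows: active = signal-lowering compounds whose fitted half-maximal concentration is at or below twice the top tested dose in every run; inconclusive = runs disagree, flat 30 to 70% inhibition, or poor curve fit; inactive = the rest.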

Molecular target: Protein S100-A4 (Homo sapiens) (UniProt P26447)
Experiment: S100A4-myosin IIA binding inhibitor potency, dose response, biochemical, fluorescence polarization, cherry-picked hits (AID 687001)
Details: FP, S100A4/TAMRA-myosin IIA peptide binding; series mostly up to 11 µM

Sequence of Protein S100-A4 (Homo sapiens) (P26447 whole entry, looked up): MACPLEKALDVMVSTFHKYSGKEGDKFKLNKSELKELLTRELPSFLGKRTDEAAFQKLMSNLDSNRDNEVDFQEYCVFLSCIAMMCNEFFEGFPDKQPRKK

With `Cc1ccc(C(=O)NC2CC(=O)N(c3ccc4c(c3)OCCO4)C2)cc1[N+](=O)[O-]` (configuration not stated) the outcome was “inactive”.

In the case of `CCCCn1c(N)c(N(CC)C(=O)CSCc2ccc(C)cc2)c(=O)[nH]c1=O`, the outcome is reported as “inactive”.

For `CN1c2ccc(C#Cc3cccnc3)cc2[C@@H]2[C@@H](CCN2S(=O)(=O)c2ccccc2F)[C@@H]1CO`, the outcome was “inactive”.

`COc1ccc(N2CCN(C(=O)[C@H](C)N3C(=O)C4CC=CCC4C3=O)CC2)cc1` (some centres not stated) was tested, and the outcome was “inactive”.

For `Cc1ccc(C(=O)C2=C(O)C(=O)N(Cc3cccnc3)C2c2cccc([N+](=O)[O-])c2)o1` (configuration not stated), the outcome was “inactive”.

In the case of `COc1ccccc1C(=O)NC(=O)COC(=O)c1ncc(Cl)c(Cl)c1Cl`, the outcome is reported as “inactive”.

With `COc1cccc(CN2CC3(CN(C)C3)c3c([nH]c4cc(OC)ccc34)[C@@H]2CO)c1` the outcome was “inactive”.

`O=C(C[C@@H]1CC[C@@H](NC(=O)CC2CC2)[C@H](CO)O1)NCc1ccc(Cl)cc1` was tested, and the outcome was “inactive”.

`CNC[C@H]1OCCCC[C@@H](C)Oc2ccc(NC(=O)C3CCCCC3)cc2C(=O)N([C@@H](C)CO)C[C@@H]1C` was tested, and the outcome was “inactive”.

For `CCCNC(=O)N[C@H]1C=C[C@@H](CC(=O)N2CCN(C)CC2)O[C@@H]1CO`, the outcome was “inactive”.

`Cc1cc(C)c(C(=O)COC(=O)CNC(=O)c2ccccc2C)c(C)c1` was tested, and the outcome was “inactive”.

`CCOc1ccc(NC(=O)CN(C)C(=O)c2cccc3ccccc23)cc1OCC` was tested, and the outcome was “inactive”.

In the case of `Cc1cccc(NS(=O)(=O)c2c(C(=O)N3CCOCC3)c(C)n(C)c2C)c1C`, the outcome is reported as “inactive”.

For `O=C(NCCC1CCCCN1S(=O)(=O)c1ccccc1)C(=O)NCC1CCCO1` (configuration not stated), the outcome was “inactive”.

With `CO[C@H]1CN(C)C(=O)c2cc(NC(C)=O)ccc2OC[C@H](C)N(Cc2ccccn2)C[C@H]1C` the outcome was “inactive”.

In the case of `C[C@H]1CN([C@@H](C)CO)C(=O)Cc2cc(NC(=O)CCC(F)(F)F)ccc2O[C@@H]1CN(C)C`, the outcome is reported as “inactive”.

With `Nc1cnccc1C(=O)O` the outcome was “inactive”.

For `Cc1ccc(NS(=O)(=O)c2ccc(-c3coc(C)n3)cc2)c(C)c1`, the outcome was “inactive”.

`Cc1cc2ccccc2n1CCNC(=O)Cc1cccc2ccccc12` was tested, and the outcome was “inactive”.

In the case of `Cc1ccc(S(=O)(=O)N(C)C[C@H]2Oc3ccc(NC(=O)Nc4ccccc4)cc3C(=O)N([C@@H](C)CO)C[C@H]2C)cc1`, the outcome is reported as “inactive”.

With `CCOc1ccc(N(CC)C(=O)CCS(=O)(=O)c2cccc3nonc23)cc1` the outcome was “inactive”.

For `COc1cc(/C=C2\SC(=S)N(NC(=O)c3ccccc3OC)C2=O)ccc1O`, the outcome was “inactive”.

`C[C@@H]1CN([C@H](C)CO)C(=O)c2cccc(NS(C)(=O)=O)c2O[C@@H]1CN(C)CC1CC1` was tested, and the outcome was “inactive”.

With `COc1ccc(-c2sc3ccccc3c2-c2ccc(OCCN(C)C)cc2)cc1` the outcome was “inactive”.

With `CCCNC(=O)[C@@H]1[C@@H](CO)[C@@H]2Cn3c(cccc3=O)[C@@H]2N1C(=O)C1CCC1` the outcome was “inactive”.

For `C[C@H](CO)N1C[C@H](C)[C@@H](CN(C)CC2CC2)OCc2cnnn2CCCC1=O`, the outcome was “inactive”.

In the case of `CC(C)c1ccc(/C=N/n2c(COc3ccccc3)n[nH]c2=S)cc1`, the outcome is reported as “inactive”.

`C[C@@H]1CN([C@H](C)CO)S(=O)(=O)c2ccc(C#CCN(C)C)cc2O[C@@H]1CN(C)CC1CC1` was tested, and the outcome was “inactive”.

With `O=C(CC(F)(F)F)N1C[C@@H]2[C@H](c3ccccc31)[C@@H](CO)N2CC1CCOCC1` the outcome was “inactive”.

With `COc1ccc(CN(C)C[C@H]2Oc3c(NC(=O)Nc4ccccc4)cccc3C(=O)N([C@@H](C)CO)C[C@@H]2C)cc1` the outcome was “inactive”.

For `COc1ccc2c(c1)CCC/C2=N\Nc1nc(C(=O)NN)cs1`, the outcome was “inactive”.

With `CCCCn1c(SCC(=O)NC2CCS(=O)(=O)C2)nc2ccccc2c1=O` (configuration not stated) the outcome was “inactive”.

With `CCNC(=O)NC(=O)CSc1cccc(C(F)(F)F)c1` the outcome was “inactive”.

`O=C(c1cnn(C(=O)c2ccco2)c1)c1cc(Cl)cc(Cl)c1O` was tested, and the outcome was “inactive”.

In the case of `O=C(NCCNC(=O)c1cccc(O)c1)c1cccc(O)c1`, the outcome is reported as “inactive”.

`O=C(COC(=O)CCCN1C(=O)c2cccc3cccc(c23)C1=O)NC1CCS(=O)(=O)C1` (configuration not stated) was tested, and the outcome was “inactive”.

In the case of `CC(OC(=O)/C=C/c1cccs1)C(=O)NC1CCCCC1C` (configuration not stated), the outcome is reported as “inactive”.

`O=C(OCc1cc(=O)n2ccsc2n1)c1ccc(OC(F)F)cc1` was tested, and the outcome was “inactive”.

With `O=C(CSc1ncnc2c1nnn2Cc1ccc(F)cc1)NCC1CCCO1` (configuration not stated) the outcome was “inactive”.

In the case of `O=C(NCCC1CCCCN1S(=O)(=O)c1cccs1)C(=O)Nc1ccc(F)cc1` (configuration not stated), the outcome is reported as “inactive”.

`O=C(O)c1ccc2c(c1)C(=O)N(c1cccc3ccccc13)C2=O` was tested, and the outcome was “inactive”.

With `O=C(CNC(=O)c1ccc(Cl)cc1Cl)OCc1cn2cc(Br)ccc2n1` the outcome was “inactive”.
